Results taken from PubChem BioAssay AID1159580 (chemical genetic matrix, 2015).
Where “and” joins values, the source holds several entries; their conditions need not be identical. Equal values may be shown once. Out of some 5,500 compounds screened, about 2,000 (36%) were called active. Inconclusive results (about 18%) are left out. No stated cut-off is given here; in the data, active means normalized growth mostly below about 0.91 (no sharp cut-off); inconclusive means no clear call, values can overlap the other calls; inactive means mostly above about 0.92. Some of the results follow.

Experiment: chemical genetic growth profiling, strain panel (AID 1159580);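 further: tested at 20 µM; growth read once vehicle control cultures reached saturation at 30 °C; 1 = growth at the plate median or of vehicle wells; lower values mean less growth of the strain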
Conditions: S. cerevisiae deletion strains, growth OD

Measured: normalized growth

COc1cc2c(cc1OC)[C@@H]1C(=O)c3ccc4oc(C(C)C)cc4c3O[C@@H]1CO2
inactive: locus YAL021C, strain ccr4, active compounds read low 0.983 | locus YAL026C, strain drs2, active compounds read low 0.995 | locus YAL030W, strain snc1, active compounds read low 1 | locus YBL061C, strain skt5, active compounds read low 0.995 | locus YBR009C, strain hhf1, active compounds read low 0.992 | locus YBR021W, strain FUR4, active compounds read low 1.01 | locus YBR023C, strain chs3, active compounds read low 0.996 | locus YBR171W, strain sec66, active compounds read low 0.999 | locus YBR229C, strain ROT2, active compounds read low 1.01 | locus YBR231C, strain swc5, active compounds read low 0.992 | locus YBR279W, strain paf1, active compounds read low 0.996 | locus YCL011C, strain gbp2, active compounds read low 0.97 | locus YCL016C, strain dcc1, active compounds read low 0.993 | locus YCL029C, strain bik1, active compounds read low 1.07 | locus YCL061C, strain MRC1, active compounds read low 0.981 | locus YCL069W, strain vba3, active compounds read low 1 | locus YCR088W, strain abp1, active compounds read low 0.993 | locus YDL005C, strain med2, active compounds read low 0.981 | locus YDL035C, strain GPR1, active compounds read low 1.02 | locus YDL040C, strain nat1, active compounds read low 0.989 | locus YDL074C, strain BRE1, active compounds read low 1.04 | locus YDL101C, strain DUN1, active compounds read low 1.01 | locus YDL185W, strain tfp1, active compounds read low 1.01 | locus YDL192W, strain arf1, active compounds read low 1.04 | locus YDR001C, strain nth1, active compounds read low 0.979 | locus YDR069C, strain doa4, active compounds read low 1.08 | locus YDR101C, strain arx1, active compounds read low 1.02 | locus YDR137W, strain rgp1, active compounds read low 0.992 | locus YDR150W, strain NUM1, active compounds read low 1.02 | locus YDR159W, strain sac3, active compounds read low 0.985 | locus YDR162C, strain NBP2, active compounds read low 1.04 | locus YDR195W, strain ref2 0.982 | locus YDR297W, strain sur2, active compounds read low 1.02 | locus YDR318W, strain mcm21, active compounds read low 1.04 | locus YDR334W, strain swr1, active compounds read low 0.977 | locus YDR335W, strain msn5, active compounds read low 0.986 | locus YDR388W, active compounds read low 1.02 | locus YDR392W, strain spt3, active compounds read low 0.996 | locus YDR502C, strain sam2, active compounds read low 1.03 | locus YEL003W, strain gim4, active compounds read low 1.01 | locus YEL037C, strain rad23, active compounds read low 0.995 | locus YEL061C, strain CIN8 (second series), active compounds read low 0.984 | locus YER015W, strain faa2, active compounds read low 0.99 | locus YER016W, strain bim1, active compounds read low 0.971 | locus YER110C, active compounds read low 1 | locus YER111C, strain swi4, active compounds read low 0.977 | locus YER155C, strain BEM2 (second series), active compounds read low 0.973 | locus YER155C, strain BEM2, active compounds read low 1.02 | locus YER167W, strain BCK2, active compounds read low 1.02 | locus YFR010W, strain ubp6, active compounds read low 0.998 | locus YGL078C, strain dbp3, active compounds read low 1.03 | locus YGL086W, strain mad1, active compounds read low 1.02 | locus YGL167C, strain pmr1, active compounds read low 0.982 | locus YGL173C, strain kem1, active compounds read low 0.975 | locus YGL227W, strain vid30, active compounds read low 0.982 | locus YGL240W, strain doc1, active compounds read low 0.991 | locus YGL248W, strain PDE1, active compounds read low 1.01 | locus YGL253W, strain hxk2, active compounds read low 0.991 | locus YGR078C, strain PAC10, active compounds read low 1.02 | locus YGR135W, strain pre9, active compounds read low 1.08 | locus YGR252W, strain gcn5, active compounds read low 1.01 | locus YHR013C, strain ard1, active compounds read low 0.973 | locus YHR027C, strain rpn1, active compounds read low 1 | locus YHR030C, strain SLT2, active compounds read low 0.999 | locus YHR079C, strain IRE1 (second series), active compounds read low 1 | locus YHR079C, strain IRE1, active compounds read low 0.985 | locus YHR094C, strain hxt1, active compounds read low 1.02 | locus YHR129C, strain ARP1, active compounds read low 1.02 | locus YHR142W, strain chs7, active compounds read low 1.01 | locus YHR200W, strain rpn10, active compounds read low 1.03 | locus YIL066C, strain RNR3, active compounds read low 1.02 | locus YIL073C, strain SPO22, active compounds read low 1.06 | locus YIL125W, strain kgd1, active compounds read low 1 | locus YIR030C, strain dcg1, active compounds read low 1.05 | locus YJL092W, strain hpr5, active compounds read low 0.968 | locus YJL095W, strain BCK1 (second series), active compounds read low 1.01 | locus YJL095W, strain BCK1, active compounds read low 1.04 and 0.981 | locus YJL115W, strain asf1, active compounds read low 0.957 | locus YJL129C, strain trk1, active compounds read low 0.974 | locus YJL134W, strain LCB3, active compounds read low 1.01 | locus YJL154C, strain vps35, active compounds read low 0.984 | locus YJL164C, strain tpk1, active compounds read low 1.03 | locus YJL166W, strain qcr8, active compounds read low 0.975 | locus YJL168C, strain set2, active compounds read low 1.01 | locus YJL187C, strain SWE1 (second series), active compounds read low 1.02 | locus YJR043C, strain POL32, active compounds read low 1.02 | locus YJR066W, strain TOR1, active compounds read low 0.907 | locus YKL009W, strain mrt4, active compounds read low 0.918 | locus YKL068W, active compounds read low 0.996 | locus YKL085W, strain MDH1 (second series), active compounds read low 0.989 | locus YKL085W, strain MDH1, active compounds read low 0.989 | locus YKL160W, strain elf1, active compounds read low 0.99 | locus YKL190W, strain CNB1, active compounds read low 1.02 | locus YKR001C, strain vps1, active compounds read low 1.02 | locus YKR026C, strain gcn3, active compounds read low 1 | locus YKR091W, strain srl3, active compounds read low 0.984 | locus YLL001W, strain dnm1, active compounds read low 0.972 | locus YLL026W, active compounds read low 0.976 | locus YLL041C, strain sdh2, active compounds read low 1.02 | locus YLR027C, strain aat2, active compounds read low 0.999 | locus YLR039C, strain RIC1, active compounds read low 1.1 | locus YLR058C, strain SHM2, active compounds read low 1.01 | locus YLR102C, strain apc9, active compounds read low 1.02 | locus YLR113W, strain HOG1, active compounds read low 1.05 | locus YLR221C, strain rsa3, active compounds read low 0.959 | locus YLR258W, strain gsy2, active compounds read low 0.992 | locus YLR262C, strain YPT6 (second series), active compounds read low 1.02 | locus YLR262C, strain YPT6, active compounds read low 1.06 | locus YLR268W, strain sec22, active compounds read low 1.02 | locus YLR320W, strain mms22, active compounds read low 0.986 | locus YLR330W, strain CHS5, active compounds read low 1.02 | locus YLR342W, strain FKS1 (second series), active compounds read low 1.03 | locus YLR342W, strain FKS1, active compounds read low 0.982 | locus YLR357W, strain rsc2, active compounds read low 0.986 | locus YLR370C, strain arc18, active compounds read low 0.981 | locus YLR371W, strain rom2, active compounds read low 1.06 | locus YLR384C, strain iki3, active compounds read low 0.993 | locus YLR418C, strain cdc73, active compounds read low 1.01 | locus YML016C, strain PPZ1, active compounds read low 1.02 | locus YML032C, strain rad52, active compounds read low 1.01 | locus YML120C, strain ndi1, active compounds read low 0.99 | locus YML124C, strain tub3, active compounds read low 1.03 | locus YMR058W, strain fet3, active compounds read low 0.968 | locus YMR078C, strain ctf18, active compounds read low 1.02 | locus YMR125W, strain sto1, active compounds read low 0.976 | locus YMR129W, active compounds read low 0.985 | locus YMR205C, strain PFK2, active compounds read low 0.987 | locus YMR223W, strain ubp8, active compounds read low 1.01 | locus YMR231W, strain pep5, active compounds read low 0.985 | locus YMR307W, strain GAS1, active compounds read low 0.974 | locus YNL067W, strain RPL9B, active compounds read low 1.02 | locus YNL071W, strain lat1, active compounds read low 1.05 | locus YNL183C, strain NPR1, active compounds read low 0.956 | locus YNL209W, strain ssb2, active compounds read low 0.993 | locus YNL233W, strain BNI4, active compounds read low 1.05 | locus YNL248C, strain rpa49, active compounds read low 0.976 | locus YNL250W, strain rad50, active compounds read low 1.02 | locus YNL271C, strain bni1, active compounds read low 1.02 | locus YNL298W, strain CLA4, active compounds read low 1.03 | locus YNL307C, strain MCK1, active compounds read low 1.03 | locus YNL322C, strain KRE1 (second series), active compounds read low 1 | locus YNL322C, strain KRE1, active compounds read low 1.01 | locus YNR049C, strain mso1, active compounds read low 0.982 | locus YNR052C, strain pop2, active compounds read low 1.01 | locus YOL006C, strain TOP1, active compounds read low 1.11 | locus YOL012C, strain htz1 0.869 | locus YOL147C, strain pex11, active compounds read low 1.04 | locus YOR001W, strain rrp6, active compounds read low 0.979 | locus YOR061W, strain CKA2, active compounds read low 1.02 | locus YOR069W, strain VPS5, active compounds read low 1.01 | locus YOR070C, strain gyp1, active compounds read low 0.987 | locus YOR080W, strain dia2, active compounds read low 0.965 | locus YOR083W, strain WHI5, active compounds read low 0.987 | locus YOR106W, strain vam3, active compounds read low 0.991 | locus YOR136W, strain idh2, active compounds read low 1 | locus YOR144C, strain elg1, active compounds read low 1.02 | locus YOR184W, strain ser1, active compounds read low 1.05 | locus YOR231W, strain MKK1, active compounds read low 0.975 | locus YOR265W, strain rbl2, active compounds read low 1 | locus YOR270C, strain vph1, active compounds read low 1.07 | locus YOR290C, strain snf2, active compounds read low 0.978 | locus YOR316C, strain cot1, active compounds read low 1 | locus YPL051W, strain arl3, active compounds read low 0.985 | locus YPL078C, strain atp4, active compounds read low 0.989 | locus YPL106C, strain sse1, active compounds read low 1.03 | locus YPL240C, strain hsp82, active compounds read low 1 | locus YPL256C, strain CLN2, active compounds read low 0.988 | locus YPR119W, strain clb2, active compounds read low 1.01 | locus YPR141C, strain kar3, active compounds read low 1.06 | locus YPR163C, strain tif3, active compounds read low 1.02 | locus YPR167C, strain met16, active compounds read low 1.05 | strain wtn01, active compounds read low 1.04
